PubChem BioAssay (Tox21)
Records with an inconclusive call do not appear. Active and inactive are the calls of the source. Unless noted, calls follow the shape of the full dose curve. Non-standard residues stand in square brackets, D forms with d. Residues, ends and D or L forms follow the SMILES beside them. *: point of attachment. Sta = CC(C)C[C@H](N)[C@@H](O)CC(=O)O; Isovaleryl = CC(C)CC(=O)*

Tests used:
[1] = target: Thyrotropin receptor (Homo sapiens) (UniProt P16473); assay: qHTS assay to identify small molecule agonists of the thyroid stimulating hormone receptor (TSHR) signaling pathway (AID 1224843); also: nearly all actives have a fitted effect of over 45% in size
Chain of Thyrotropin receptor (Homo sapiens) (P16473 whole entry, looked up): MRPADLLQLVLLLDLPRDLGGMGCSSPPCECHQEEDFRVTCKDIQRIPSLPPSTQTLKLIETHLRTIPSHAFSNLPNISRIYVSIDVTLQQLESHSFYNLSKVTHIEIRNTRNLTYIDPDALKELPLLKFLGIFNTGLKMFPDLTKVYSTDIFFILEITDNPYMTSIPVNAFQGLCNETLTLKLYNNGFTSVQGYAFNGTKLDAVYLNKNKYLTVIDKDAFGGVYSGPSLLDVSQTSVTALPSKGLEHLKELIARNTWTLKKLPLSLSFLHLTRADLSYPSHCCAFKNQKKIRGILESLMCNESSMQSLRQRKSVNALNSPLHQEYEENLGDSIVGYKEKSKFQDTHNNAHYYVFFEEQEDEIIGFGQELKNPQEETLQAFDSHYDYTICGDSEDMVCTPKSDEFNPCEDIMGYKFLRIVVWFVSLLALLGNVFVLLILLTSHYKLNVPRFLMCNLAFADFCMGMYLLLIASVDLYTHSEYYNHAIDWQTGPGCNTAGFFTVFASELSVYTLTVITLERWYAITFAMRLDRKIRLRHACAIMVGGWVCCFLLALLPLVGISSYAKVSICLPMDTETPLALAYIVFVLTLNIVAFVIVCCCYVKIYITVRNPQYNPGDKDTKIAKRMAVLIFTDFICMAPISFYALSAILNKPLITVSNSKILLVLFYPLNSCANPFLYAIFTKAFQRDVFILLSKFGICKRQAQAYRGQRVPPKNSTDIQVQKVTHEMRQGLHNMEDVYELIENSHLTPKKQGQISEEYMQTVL
Method in brief: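 HEK293/TSHR, 800 cells/well; cpd 30 min RT; add cAMP-d2 + anti-cAMP-cryptate, 1 h RT; fluorescence read on plate reader. 15-pt titration, n=3.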

[2] = qHTS assay to identify small molecule agonists of the hypoxia (HIF-1) signaling pathway - cell viability counter screen (AID 1224844); also: nearly all actives have a fitted effect of over 50% in size
Method in brief: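 Same wells as the HIF-1 reporter screen; ME-180 cells carrying HRE-bla, 17 hr treatment at 37C; CellTiter-Glo luminescence read after 30 min at room temperature.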

[3] = qHTS assay to identify small molecule agonists of H2AX (AID 1224845; active = well fitted activation curve with a large enough effect in the signal ratio in the repeat runs, not every such curve was filed as active; the % refers to the signal ratio)
Method in brief: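 Wild-type CHO-K1 cells, plated overnight, exposed 3hr at 37C to 15 concentrations (0.76% DMSO final). Lysed, then HTRF anti-pH2AX (S139) cryptate and anti-H2AX-d2 antibodies, 24 hr room temperature; 665/620 nm emission read.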

[4] = qHTS assay to identify small molecule agonists of the hypoxia (HIF-1) signaling pathway (AID 1224846; active = well fitted activation curve with a large enough effect in the signal ratio in the repeat runs, not every such curve was filed as active; the % refers to the signal ratio)
Method in brief: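 In ME-180 cells bearing an HRE-bla construct, 17 h treatment with DMSO-dissolved compounds at 37C was followed by CCF4-AM loading to quantify reporter induction.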

[5] = qHTS assay to identify small molecule agonists of H2AX - cell viability counter screen (AID 1224847); also: top concentration of the series differs between compounds; nearly all actives have a fitted effect of over 30% in size
Method in brief: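 Wild-type CHO-K1 cells (10% FBS medium) were plated overnight at 37C, exposed to compounds at 15 concentrations for 3 hr at 37C (0.76% DMSO final), and viability was read as CellTiter-Glo luminescence after 30 min at room temperature.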

[6] = qHTS RealTime-Glo MT Cell Viability Assay in HepG2 cells - 24 hour (AID 1224867; active = well fitted cell-killing curve with a large enough effect in the repeat runs; also: nearly all actives have a fitted effect of over 50% in size)
Method in brief: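 qHTS, HepG2, 600 cells/well, RealTime-Glo (NanoLuc + prosubstrate) added with cells; 5 h preincubation; DMSO compound addition; 37 C; luminescence at 0/8/16/24/32/40 h.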
% is scaled to controls: 0 for no effect and ±100 for the full control effect.

O=C[C@@H](O)[C@H](O)[C@H](O)CO
inactive: Potency [1] | outcome [2] | outcome [3] | outcome [4] | outcome [5] | outcome [6]

NS(=O)(=O)c1cc2c(cc1C(F)(F)F)NCNS2(=O)=O
inactive: Potency [1] | outcome [2] | outcome [3] | outcome [5] | outcome [6]

CC(=O)Oc1ccc(C(C)=O)cc1
inactive: Potency [1] | outcome [2] | outcome [4] | outcome [5] | outcome [6]

Cc1cc(C)c(N)c(Cl)c1
inactive: Potency [1] | outcome [2] | outcome [4] | outcome [5]

CC1(C)S[C@@H]2[C@H](NC(=O)Cc3ccccc3)C(=O)N2[C@H]1C(=O)O (tested in a mixture with another compound)
inactive: Potency [1] | outcome [2] | outcome [3] | outcome [5] | outcome [6]

C=C(C)C(=O)OCCCC
inactive: Potency [1] | outcome [2] | outcome [4] | outcome [5] | outcome [6]

C[C@@H]1CC[C@@]2(OC1)O[C@H]1C[C@H]3[C@@H]4CC[C@H]5C[C@@H](O)CC[C@]5(C)[C@H]4CC(=O)[C@]3(C)[C@H]1[C@@H]2C
inactive: activation [1] -5.02% [at 8.39 µM] | activity change, negative = cytotoxicity [2] 3.36% [at 6.97 µM] | activity change, negative = cytotoxicity [5] -1.3% [at 14 µM] | activity change, negative = cytotoxicity [6] -0.436% [at 6.97 µM]

CC(=O)O[C@@H]1CC2C3CCc4cc(OC(=O)c5ccccc5)ccc4C3CCC2(C)[C@H]1OC(C)=O (stereo partly drawn)
inactive: Potency [1] | outcome [2] | outcome [3] | outcome [4] | outcome [6]

O=C(c1ccccc1)c1cccc(O)c1
inactive: Potency [1] | outcome [2] | outcome [4] | outcome [6]

CNCCc1ccccn1
inactive: Potency [1] | outcome [2] | outcome [3] | outcome [5] | outcome [6]

CC(C)(C)NCC(O)COc1cccc2c1CCC(=O)N2 (stereo not drawn)
inactive: Potency [1] | outcome [2] | outcome [5] | outcome [6]

CCCCS
inactive: Potency [1] | outcome [2] | outcome [4] | outcome [5] | outcome [6]

C[C@@H]1CCC[C@H](C)N1CCCC(O)(c1ccccc1)c1ccccn1 (stereo partly drawn)
inactive: Potency [1] | outcome [2] | outcome [4] | outcome [5]

O=C(O)/C=C(\CC(=O)O)C(=O)O
inactive: Potency [1] | outcome [2] | outcome [3] | outcome [5] | outcome [6]

O=C(O)P(=O)(O)O
inactive: Potency [1] | outcome [2] | outcome [3] | outcome [4] | outcome [6]

Cc1ccc2ccccc2n1
inactive: Potency [1] | outcome [2] | outcome [4] | outcome [5] | outcome [6]

CCc1ccc(CC)cc1
inactive: Potency [1] | outcome [2] | outcome [4] | outcome [5]

CC(C)(O)c1ccc(C(C)(C)O)cc1
inactive: Potency [1] | outcome [2] | outcome [4] | outcome [5] | outcome [6]

Cc1ccc(S(=O)(=O)NC(=O)NN2CC3CCCC3C2)cc1 (stereo not drawn)
inactive: Potency [1] | outcome [2] | outcome [5] | outcome [6]

CCCCN(CCCC)CCCCCCN(CCCC)CCCC
inactive: Potency [1] | outcome [2] | outcome [4] | outcome [5]

CC(O)C(CO)C(C)O (stereo not drawn)
inactive: Potency [1] | outcome [2] | outcome [3] | outcome [4] | outcome [5] | outcome [6]

CC12CCCC=C1C(=O)OC2=O (stereo not drawn)
inactive: Potency [1] | outcome [2] | outcome [4] | outcome [5] | outcome [6]

COCCCOc1cc(C[C@@H](C[C@H](N)[C@@H](O)C[C@H](C(=O)NCC(C)(C)C(N)=O)C(C)C)C(C)C)ccc1OC
inactive: Potency [1] | outcome [2] | outcome [4] | outcome [5] | outcome [6]

CN1CCN(C(=O)C2CCCCC2)CC1
inactive: Potency [1] | outcome [2] | outcome [4] | outcome [5] | outcome [6]

COC(=O)c1ccc(C(=O)O)cc1
inactive: Potency [1] | outcome [2] | outcome [4] | outcome [5]

C/C(=N\O)c1ccc(OCC(=O)N2CCCCC2)cc1
inactive: Potency [1] | outcome [3] | outcome [4] | outcome [5]

CCCC[O][Al]([O]CCCC)[O]CCCC
inactive: Potency [1] | outcome [3] | outcome [4] | outcome [5]

O=Cc1ccc(C(=O)O)cc1
inactive: Potency [1] | outcome [2] | outcome [4] | outcome [5] | outcome [6]

Cc1ccccc1C#N
inactive: Potency [1] | outcome [2] | outcome [4] | outcome [5] | outcome [6]

O=CN1CCCCC1
inactive: Potency [1] | outcome [2] | outcome [4] | outcome [5] | outcome [6]

C=CCON/C(CCC)=C1\C(=O)CC(C)(C)C(C(=O)OC)=C1O
inactive: Potency [1] | outcome [2] | outcome [3] | outcome [4] | outcome [6]

NC[C@H]1O[C@H](O[C@H]2[C@H](O)[C@@H](O[C@H]3O[C@H](CO)[C@@H](O)[C@H](N)[C@H]3O)[C@H](N)C[C@@H]2N)[C@H](N)[C@@H](O)[C@@H]1O
inactive: activation [1] -7.89% [at 19 µM] | activity change, negative = cytotoxicity [2] 6.36% [at 15.8 µM] | activation (H2AX phosphorylation) [3] -4.26% [at 31.6 µM] | activation [4] -0.993% [at 15.8 µM] | activity change, negative = cytotoxicity [5] -0.161% [at 31.6 µM] | activity change, negative = cytotoxicity [6] 0.499% [at 15.8 µM]

CCCOc1ccc(C(=O)OCCN(CC)CC)cc1N
inactive: Potency [1] | outcome [2] | outcome [3] | outcome [5] | outcome [6]

CC(C)CC(=O)N[C@H](C(=O)N[C@H](C(=O)N[C@@H](CC(C)C)[C@@H](O)CC(=O)N[C@@H](C)C(=O)N[C@@H](CC(C)C)[C@@H](O)CC(=O)O)C(C)C)C(C)C (Isovaleryl-VV[Sta]A[Sta]-OH)
inactive: Potency [1] | outcome [2] | outcome [3] | outcome [5] | outcome [6]

Clc1ccc2c(c1)Nc1ccccc1S2
inactive: Potency [1] | outcome [2] | outcome [4] | outcome [5] | outcome [6]

C=CC(C)(CCC=C(C)C)OC(=O)C(C)C (stereo not drawn)
inactive: Potency [1] | outcome [2] | outcome [3] | outcome [4] | outcome [5] | outcome [6]

C=CCN1CCc2nc(N)sc2CC1
inactive: Potency [1] | outcome [2] | outcome [4] | outcome [5] | outcome [6]

CC(C)(C)C(=O)NCCCC(=O)O
inactive: Potency [1] | outcome [2] | outcome [4] | outcome [5] | outcome [6]

CCC(C)SSC(C)CC (stereo not drawn)
inactive: Potency [1] | outcome [2] | outcome [4] | outcome [5] | outcome [6]
